The source made the active and inactive calls.

The test system of test [1] is Human papillomavirus type 1a protein E7 (residues 44-93). Kind of test: small molecules binding HPV E7 44-93 – biochemical, small-molecule microarray, residues 44-93, 635 nm fluorescence, primary screen (AID 1108).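 Further: E7 fragment applied at 1 µg/mL in TBST for 1 h at 4 C; score combines spot fluorescence with its signal to noise ratio.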 To be noted: fluorescence 635 nm, higher = more signal.
Test [2] can be described thus: hepatitis C replication reporter changes, two-sided – Huh7 cells, luciferase reporter, HCV replication inhibitor project, primary screen (AID 1109).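 Further: huh7 hepatoma cells harbouring a luciferase neomycin HCV replicon reporter; luciferase luminescence as measure of HCV replicon replication; test concentration not given here.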 As to conditions: Huh7 HCV replicon luciferase reporter, 48 h; higher = more signal. (Reporter assays use an easily measured gene product as a stand-in for the process of interest.)
Test [3] has as its target Left-right determination factor 2 (Homo sapiens) (UniProt O00292). Briefly: small molecules binding LEFTY2 protein – biochemical, small-molecule microarray, 635 nm fluorescence scan, primary screen (AID 1110). As to conditions: higher = more signal.
Test [4] has as its target Calmodulin-1 (Homo sapiens) (UniProt P0DP23). Kind of test: small molecules binding calmodulin-1 with EGTA – biochemical, small-molecule microarray, Cy5-labelled CALM1, profiling panel (AID 1111).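 Further: labelled calmodulin applied in Tris saline Tween buffer holding calcium plus EGTA and DTT.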 To be noted: Cy5-CALM1 binding fluorescence, higher = more signal.
Test [5] shares this target. Kind of test: small molecules binding Ca-loaded calmodulin-1 – biochemical, small-molecule microarray, Cy5-labelled CALM1, plus calcium, artefact control for SMM control-protein annotation, profiling panel (AID 1112).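 Further: score merges spot fluorescence with signal to noise from triplicate slides.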 To be noted: Cy5-CALM1 binding fluorescence, higher = more signal.
Test [6] in a line: probe aWnt5a binding to arrayed compounds – biochemical, biotinylated probe, 635/667 nm fluorescence, primary screen (AID 1113).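 Further: score merges 667 nm fluorescence intensity with signal-to-noise per printed feature.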 As to conditions: small-molecule microarray, higher = more signal.
Test [7] can be described thus: probe aShh binding to arrayed compounds – biochemical, biotinylated probe, 635/667 nm fluorescence, primary screen (AID 1114).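 Further: probe is biotin-labelled aShh protein from a stem cell growth factor screen; measures binding of labelled protein to compounds printed on the slide; score merges feature fluorescence at 667 nm with signal-to-noise.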 To be noted: small-molecule microarray, higher = more signal.
The nature of test [8]: probe aNog binding to arrayed compounds – biochemical, biotinylated probe, 635/667 nm fluorescence, primary screen (AID 1115).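 Further: probe is biotinylated aNog protein used at 0.15 µg/mL for 1 h at 4 C; z-score combines 667 nm fluorescence of each spot with its signal to noise.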 To be noted: small-molecule microarray, higher = more signal.
The target of test [9] is Torsin-1A-interacting protein 1 (Homo sapiens) (UniProt Q5JTV8). Kind of test: compound microarray binding of lysate hLAP1 – cell lysate, small-molecule microarray, COS7 lysate, 635/667 nm fluorescence, primary screen (AID 1116). To be noted: 635 nm fluorescence, higher = more signal.
Test [10] has as its target Alpha-bungarotoxin (Bungarus multicinctus) (UniProt P60615). Briefly: compounds binding labelled alpha-BTX control protein – biochemical, small-molecule microarray, Alexa647 label, 635/667 nm fluorescence, artefact control for SMM control protein annotation, profiling panel (AID 1117). As to conditions: alpha-BTX-A647 binding fluorescence, higher = more signal.
Test [11] has as its target Albumin (Bos taurus) (UniProt P02769). Kind of test: compounds binding labelled BSA control protein – biochemical, small-molecule microarray, Alexa647 label, 635/667 nm fluorescence, artefact control for SMM control protein annotation, profiling panel (AID 1118).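 Further: score merges 667 nm emission intensity and signal-to-noise per printed compound spot.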 As to conditions: BSA-A647 binding, fluorescence 635 nm, higher = more signal.
A short description of test [12]: probe aXIP binding to arrayed compounds – biochemical, NeuroSMM set, 635/667 nm fluorescence, primary screen (AID 1119).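 Further: probe is the protein aXip251-270 applied at 1 µg/mL to compound-printed slides; binding of probe to printed compounds measured as 667 nm fluorescence plus signal to noise.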 As to conditions: small-molecule microarray, higher = more signal, called active from +8 up or from −8 down.
Test [13] is described as follows: probe aNOTCH3 binding on compound microarray – biochemical, small-molecule microarray, 635/667 nm fluorescence, primary screen (AID 1120).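 Further: probe is a biotin-tagged antibody raised against NOTCH3 rather than NOTCH3 protein; score merges spot fluorescence near 667 nm with spot signal to noise.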 To be noted: higher = more signal.
Test [14] is described as follows: probe aNOTCH2 binding on compound microarray – biochemical, small-molecule microarray, 635/667 nm fluorescence, primary screen (AID 1121).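 Further: score merges feature fluorescence read at 667 nm with its signal to noise.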 As to conditions: higher = more signal.
The target of test [15] is Carbonic anhydrase 2 (Homo sapiens) (UniProt P00918). Briefly: compounds binding carbonic anhydrase 2 – biochemical, small-molecule microarray, Alexa647-labelled CAII, profiling panel (AID 1122). As to conditions: CAII-A647 binding fluorescence, higher = more signal.
The nature of test [16]: COS7 lysate on small-molecule microarray, probe aHis, 635 nm (AID 1123).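 Further: z-score combines 667nm fluorescence intensity with signal-to-noise per printed compound spot.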 To be noted: COS7 cell lysate, fluorescence, higher = more signal.
A short description of test [17]: probe aLAP1 signal on lysate-treated microarray – cell lysate, small-molecule microarray, COS7 lysate, primary screen (AID 1124).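 Further: lysate comes from COS7 cells expressing LAP1 and is applied at 0.3 µg/mL; score merges spot fluorescence near 667 nm with signal-to-noise over triplicate slides.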 To be noted: probe aLAP1, fluorescence, higher = more signal.
The subject of test [18] is Sam68 (KHDRBS1). Briefly: compounds binding KHDRBS1 protein – biochemical, small-molecule microarray, 635 nm fluorescence, primary screen (AID 1125).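 Further: score merges 667 nm channel intensity with signal to noise over triplicate slides.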 To be noted: higher = more signal.
Test [19] concerns Chordin-like protein 2 (CHRDL2). Briefly: compounds binding chordin-like 2 – biochemical, small-molecule microarray, 635 nm fluorescence, primary screen (AID 1126).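 Further: printed compound slides probed with Chrdl2 protein at 4 µg/mL for 1 h at 4 C; score merges 667 nm emission intensity with signal to noise over three replicate slides.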 To be noted: fluorescence 635 nm, higher = more signal.
Test [20] deals with Concanavalin-A (Canavalia ensiformis) (UniProt P02866). Kind of test: compounds binding concanavalin A lectin – biochemical, small-molecule microarray, Alexa647 label, 635 nm, artefact control for SMM control protein annotation, primary screen (AID 1127).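 Further: z combines 667 nm emission intensity with signal-to-noise across three replicate slides.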 As to conditions: ConA-A647 binding fluorescence, higher = more signal.
Concanavalin-A (Canavalia ensiformis), sequence (P02866 whole entry, looked up): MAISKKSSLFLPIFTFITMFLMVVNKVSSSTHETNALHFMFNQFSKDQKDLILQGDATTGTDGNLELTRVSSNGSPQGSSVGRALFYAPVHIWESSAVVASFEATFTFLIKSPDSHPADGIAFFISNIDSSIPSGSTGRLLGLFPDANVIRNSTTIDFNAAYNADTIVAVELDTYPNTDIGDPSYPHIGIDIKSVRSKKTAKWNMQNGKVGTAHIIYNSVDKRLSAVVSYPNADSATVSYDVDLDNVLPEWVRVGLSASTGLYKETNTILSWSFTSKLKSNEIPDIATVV

Albumin (Bos taurus), sequence (P02769 whole entry, looked up): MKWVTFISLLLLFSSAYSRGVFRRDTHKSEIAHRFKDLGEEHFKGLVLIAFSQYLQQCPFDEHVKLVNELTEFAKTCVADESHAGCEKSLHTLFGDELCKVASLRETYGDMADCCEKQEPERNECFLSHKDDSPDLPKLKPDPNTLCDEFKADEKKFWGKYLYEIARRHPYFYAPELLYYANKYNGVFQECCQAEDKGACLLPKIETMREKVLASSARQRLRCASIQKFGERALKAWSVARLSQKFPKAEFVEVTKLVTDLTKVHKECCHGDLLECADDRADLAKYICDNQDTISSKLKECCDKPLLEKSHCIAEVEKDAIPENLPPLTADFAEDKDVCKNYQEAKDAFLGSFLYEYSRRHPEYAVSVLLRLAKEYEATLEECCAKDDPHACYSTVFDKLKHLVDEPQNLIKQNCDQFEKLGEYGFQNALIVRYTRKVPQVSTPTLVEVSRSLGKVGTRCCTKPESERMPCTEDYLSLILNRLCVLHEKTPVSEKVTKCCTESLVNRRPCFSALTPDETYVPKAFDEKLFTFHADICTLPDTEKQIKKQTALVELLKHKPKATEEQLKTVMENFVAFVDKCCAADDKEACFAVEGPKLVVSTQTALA
Alpha-bungarotoxin (Bungarus multicinctus), sequence (P60615 whole entry, looked up): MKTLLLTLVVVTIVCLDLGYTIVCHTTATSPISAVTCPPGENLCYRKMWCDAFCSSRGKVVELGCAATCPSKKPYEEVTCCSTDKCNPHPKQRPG
Torsin-1A-interacting protein 1 (Homo sapiens), sequence (Q5JTV8 whole entry, looked up): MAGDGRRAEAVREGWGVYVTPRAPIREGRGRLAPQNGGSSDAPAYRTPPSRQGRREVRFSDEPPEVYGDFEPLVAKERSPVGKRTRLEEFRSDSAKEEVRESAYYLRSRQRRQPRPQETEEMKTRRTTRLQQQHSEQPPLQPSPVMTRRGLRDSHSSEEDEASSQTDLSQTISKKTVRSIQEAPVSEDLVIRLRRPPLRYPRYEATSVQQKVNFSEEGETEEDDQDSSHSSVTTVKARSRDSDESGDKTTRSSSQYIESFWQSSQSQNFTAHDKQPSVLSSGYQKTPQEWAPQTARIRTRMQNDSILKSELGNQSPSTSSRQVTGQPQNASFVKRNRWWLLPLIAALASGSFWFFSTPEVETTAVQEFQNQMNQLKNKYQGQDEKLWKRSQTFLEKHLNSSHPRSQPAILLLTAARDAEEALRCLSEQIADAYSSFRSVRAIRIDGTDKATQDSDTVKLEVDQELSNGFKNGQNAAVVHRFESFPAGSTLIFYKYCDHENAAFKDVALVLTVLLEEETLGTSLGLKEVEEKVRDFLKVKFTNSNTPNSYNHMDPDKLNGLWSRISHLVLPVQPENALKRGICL
Left-right determination factor 2 (Homo sapiens), sequence (O00292 whole entry, looked up): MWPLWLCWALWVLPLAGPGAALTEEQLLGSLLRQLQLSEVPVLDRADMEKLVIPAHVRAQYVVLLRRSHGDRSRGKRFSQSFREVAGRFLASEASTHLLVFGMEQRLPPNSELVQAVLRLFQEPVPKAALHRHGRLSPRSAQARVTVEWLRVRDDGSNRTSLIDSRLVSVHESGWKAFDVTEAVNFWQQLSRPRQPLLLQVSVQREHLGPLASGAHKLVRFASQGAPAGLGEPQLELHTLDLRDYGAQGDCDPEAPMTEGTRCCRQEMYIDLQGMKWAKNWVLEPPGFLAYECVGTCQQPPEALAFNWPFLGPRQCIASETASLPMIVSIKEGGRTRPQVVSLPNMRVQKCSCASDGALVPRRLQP

As for `Cc1ccc(S[C@]2(C(=O)NCC(C)C)CC(=O)N(Cc3ccccc3)[C@@H]2c2ccc(CO)cc2I)cc1`, the composite z-score in [1] was 1.29; in test [3] it was 0.118; in test [4], 0.425; in [5], 0.473; in test [6] it was -0.063; in test [7], -0.196. The composite z-score in [8] is -0.67; in test [9], 0.0825; in [10], 0.545; in test [11], 0.256; in [13], 0.0301; in test [14], -0.125. For the same molecule, the composite z-score is 0.633 in test [15]; 1.21 in test [16]; 0.888 in test [17]; 1.18 in test [18]; 0.718 in test [19]; 0.939 in [20]. The molecule further came in with a z-score in test [2] of -2.6. Moreover, in test [12], the composite Z-score was 0.552 (inactive).
As to `CCN(CC)c1ccc(N2CC=CC34O[C@@H]5C=CCCOC(=O)C5[C@H]3C(=O)N(CCCCCO)[C@@H]4C2=O)cc1` (stereo not given in full), the composite z-score is -0.668 in test [1]; -0.48 in [3]; -1.15 in [4]; -1.45 in test [5]; -0.0721 in test [6]; 0.0756 in [7]. In addition, the composite z-score in test [8] is -0.025; in [9] it was 1.04; in [10], -0.66; in [11], -0.515; in test [13] it was 0.0522; in test [14] it was 0.396. In addition, the composite z-score in test [15] is 0.285; in test [16], 0.395; in test [17] it was 0.483; in [18], 0.13; in test [19], -0.218; in test [20], -0.459. For the same molecule, the z-score in [2] worked out at 0.348. The composite Z-score in test [12] is 1.07 (inactive).
For `CCCCCCc1nc(CCCc2cc3c(c(CCCCCC)n2)[Si](C(C)C)(C(C)C)OC3)cc2c1[Si](C(C)C)(C(C)C)OC2`, the composite z-score in test [1] is -0.893; in test [3] it was -0.116; in [4], -0.63; in [5], -0.0511; in test [6] it was -0.1; in test [7], 0.214. Also, the composite z-score in test [8] is -0.303; in test [9], -0.386; in test [10], -0.325; in test [11], -1.17; in [13] it was -0.0427; in [14], -0.0649. The composite z-score in [15] is -0.567; in [16], 0.111; in [17] it was 0.0313; in test [18], -0.641; in test [19], 0.21; in test [20], -0.569. In test [2], this molecule came in with a z-score of -3.46. Besides, the composite Z-score in [12] was -0.295 (inactive).
Turning to `C[C@H]1NC(=O)[C@H](Cc2ccccc2)NC(=O)[C@@]23C(=O)N[C@@H](Cc4ccccc4)C2[C@H](C)[C@@]2(C)O[C@H]2C3/C=C/C/C=C\CNC1=O` (stereo not given in full), the composite z-score in [1] was -0.794; in [3], 0.133; in test [4], -0.638; in test [5] it was -0.859; in test [6] it was -0.146; in [7] it was -0.324. The composite z-score in test [8] is -0.429; in test [9] it was -0.214; in [10], -0.407; in test [11] it was -1.45; in test [13], -0.15; in test [14], -0.118. Besides, the composite z-score in test [15] was -0.0479; in [16], -1.21; in test [17] it was 0.0584; in test [18], -1.69; in test [19], 0.417; in test [20], -1.44. In [2], the z-score is 0.136. Moreover, the composite Z-score in [12] was 0.572 (inactive).
Regarding `CS(=O)(=O)CCOC(=O)C1=CC(CCCO)=CC(c2cccs2)N(Cc2cc3c(cc2Br)OCO3)C=C1C(=O)OCCS(C)(=O)=O` (stereo not given), the composite z-score amounted to 1.27 in test [1]; 0.858 in test [3]; 1.29 in test [4]; 0.671 in test [5]; 0.0968 in test [6]; 0.0639 in [7]. Moreover, the composite z-score in [8] was -0.261; in [9], 0.955; in [10], 1.8; in test [11], 0.974; in test [13], 0.183; in test [14] it was -0.0149. Moreover, the composite z-score is 0.337 in test [15]; 1.64 in [16]; 0.817 in [17]; 1.3 in test [18]; 0.164 in [19]; 0.986 in test [20]. The z-score in test [2] is -1.22. Moreover, in test [12], the composite Z-score is 1.05 (inactive).
Take `C=CC[C@@]1(C(=O)N2CCOCC2)N=C(c2ccc(OCCCO)cc2)O[C@@H]1c1ccccc1N=[N+]=[N-]`: the composite z-score was 1.45 in [1]; 0.37 in test [3]; 1.83 in test [4]; 0.904 in test [5]; 0.171 in test [6]; -0.043 in test [7]. Further, the composite z-score amounted to 1.82 in test [8]; 1.47 in [9]; 1.8 in [10]; 0.872 in test [11]; 0.364 in test [13]; 0.0753 in [14]. The composite z-score in test [15] is 0.419; in [16], 2.43; in test [17], 1; in [18] it was 1.29; in test [19] it was -0.142; in test [20], 1.09. Moreover, the z-score in test [2] is -1.82. Besides, in test [12], the composite Z-score was -0.885 (inactive).
With `C=CCC(OC(C)=O)[C@@H]1[C@@H](N(Cc2cccc3ccccc23)C(=O)c2ccc(C)cc2)c2cc(OCCCO)ccc2N1C(=O)Cc1ccc(OC)cc1` (stereo not given in full), the composite z-score in test [1] is 0.332; in [3], -0.248; in [4] it was 0.327; in [5], -0.0943; in test [6], -0.124; in test [7] it was 0.0278. The composite z-score in test [8] was -0.198; in test [9] it was 0.0873; in [10], 0.215; in test [11], 0.15; in test [13], 0.114; in [14], -0.127. The composite z-score in test [15] was 0.112; in [16] it was 0.223; in test [17], -0.0098; in test [18], 0.175; in [19] it was 0.352; in [20], 0.0517. In [2], this molecule displayed a z-score of -0.22. Also, the composite Z-score in test [12] was -0.858 (inactive).
In the case of `C=C[C@@H](COC(C)=O)N(Cc1ccccc1[N+](=O)[O-])S(=O)(=O)c1ccc(Br)cc1`, the composite z-score is 1.08 in [1]; 1.02 in test [3]; 0.198 in [4]; -0.0348 in test [5]; -0.0185 in test [6]; -0.0192 in [7]. The composite z-score in test [8] was -0.56; in test [9], 0.954; in [10], 0.864; in test [11], 0.138; in test [13], 0.122; in test [14], 0.181. In addition, the composite z-score was 0.659 in [15]; -0.0383 in test [16]; 0.343 in test [17]; 0.92 in test [18]; 1.32 in [19]; 0.602 in [20]. The molecule also yielded a z-score in test [2] of -1.86. Further, the composite Z-score in [12] is 1.55 (inactive).

These data come from PubChem BioAssay.
